# FMDV antiviral – blocks foot and mouth disease virus | FMDV antiviral cell-based qHTS | hit rate 1.2% among 410,000 | Potency, µM (highest dose often 57.9 µM), for the others: at the top dose activity change, negative = inhibition, most hits filed as inhibitors | AID 1159524; calls by dose curve; tested in HEK293T cells; also: read-out not given here; potency is read from the fitted curve at half-maximal effect; nearly all actives have a fitted effect of over 45% in size
# VACV mCherry inh – inhibitors of vaccinia virus infection (mCherry reporter signal) | Vaccinia virus mCherry reporter infection, fluorescence | Potency, µM (top dose mostly 36.5 µM), for inactives: at the top dose activity change, negative = inhibition, usual class: inhibitors | hit rate 0.63% among 310,000 | AID 720579; calls by dose curve; tested in A549 cells; also: potency is read from the fitted curve at half-maximal effect; nearly all actives have a fitted effect of over 35% in size
# HCMV inh – inhibitors of human cytomegalovirus; HFF cells, HCMV-luciferase reporter, 72 h; active compounds read low; activity change, negative = inhibition, % at 57.5 µM; hit rate 4.5% among 410,000; in the data active = activity change below about -60%; inconclusive = no clear call, values can overlap the other calls; inactive = above about -39%
#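 Two compound doses tested in HFFs infected with HCMV-luciferase, MOI 1 PFU/cell, 72 h at 37C. Lysate luminescence read with OneGlo; data normalized against buffer-only and 10uM Salinomycin inhibitor controls.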
# VACV Venus inh – vaccinia inhibition (Venus reporter); Potency, µM (highest dose often 36.5 µM), for the others: at the top dose activity change, negative = inhibition, most hits filed as inhibitors; hit rate 0.46% among 330,000; Vaccinia virus Venus reporter expression, fluorescence; calls by dose curve; tested in A549 cells; also: potency is read from the fitted curve at half-maximal effect; nearly all actives have a fitted effect of over 30% in size
# HCV inh – blocks hepatitis C virus; AID 651820; Huh7.5.1 HCVcc-Cre infection, luciferase reporter, 44 h; hit rate 3.4% among 340,000; Potency, µM (top dose mostly 41.8 µM), for inactives: at the highest dose activity change, negative = inhibition, usual class: inhibitors; active = well fitted inhibition curve with a large enough effect; inconclusive = small, poorly fitted or top-dose-only effect, or another doubt; inactive = no such curve, though single readings can be large or run the other way; also: potency is read from the fitted curve at half-maximal effect
#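 Compounds are dispensed onto cells plated 4 h earlier at 1,000 per well, with HCVcc-Cre virus (about 0.5 moi) added next. Following 44 h of culture, luminescent signal is measured for 15 sec after 15 min with substrate at room temperature.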
# * = called active by the depositor; i = inactive; u = inconclusive; x = no result given; [ ] = remark or other dose. Shown are actives, neighbours in structure and some others; about 7.3% of the full set was active somewhere. % is scaled to controls: 0 for no effect and ±100 for the full control effect.
SMILES,FMDV antiviral,VACV mCherry inh,HCMV inh,VACV Venus inh,HCV inh
CN(Cc1ccccc1)C1CCNCC1,-2.9%,-21.1%,0.1,-17.2%,u
CCC(NC(=O)Nc1nnc(C(F)(F)F)s1)(C(F)(F)F)C(F)(F)F,u,3.55µM*,-105.0*,2µM*,4.47µM*
Cc1ccc(S(=O)(=O)n2c(N)nc3ccccc32)cc1,-6.7%,-26.2%,33.2,-25.4%,u
CC(C)Cc1ccc(C(C)CC2=CCC(CN(C)C)C2=O)cc1 (centres undefined),u,u,-4.1,-23.2%,u
Cc1nn(CCCC(=O)Nc2cc(Oc3ccccc3)cc([N+](=O)[O-])c2)c(C)c1[N+](=O)[O-],0.0%,u,2.6,u,u
O=C(COc1ccccc1Cl)Nc1cccc(S(=O)(=O)N2CCCC2)c1,-23.4%,x,u,x,10µM*
Fc1ccc(CN2CCc3nc(N4CCN(c5ccccc5F)CC4)ncc3C2)c(F)c1,u,-21.8%,-22.9,-27.0%,x
COc1ccc(NC(=O)C2Cc3c(-c4cccc(NC(C)=O)c4)ccnc3O2)cc1 (centres undefined),u,-29.9%,u,-24.3%,x
CCn1c(SCC(=O)Nc2ccc(C)cc2)nc(O)cc1=O,6.6%,-12.7%[7.34 µM],-15.3,4.0%[7.34 µM],18.6%
O=C(Nc1ccc(F)c(Cl)c1)C1CCN(S(=O)(=O)c2ccc3[nH]c(=O)ccc3c2)CC1,-21.6%,0.4%,-0.3,3.4%,x
C=CCn1c(-c2cc(OC)c(OC)c(OC)c2)n[nH]c1=S,16.6%,x,17.9,x,9.0%
CCOC(=O)[C@@H]1[C@H]2COc3cc(OC)ccc3[C@H]2N2C(=O)N(c3ccc(C)cc3)C(=O)[C@@]12C,-23.3%,-0.3%,-75.2*,-21.9%,5.1%
CCOC(=O)c1ccc(-n2c(C)ccc2C)cc1,2.4%,i,0.6,-9.5%,32.3%
CC(C)C(=O)Nc1ccc(S(=O)(=O)N2CCC(c3nc4ccccc4[nH]3)CC2)cc1,-9.8%,-7.2%,-3.6,-12.0%,u
CCOc1cc(/C=C/c2ccc3cccc([N+](=O)[O-])c3n2)ccc1OCC(=O)N(C)C,u,u,-109.2*,u,u
Cc1ccc(NC(=S)N(Cc2cccs2)Cc2cc3cccc(C)c3[nH]c2=O)cc1,-13.2%,-11.3%,u,-10.4%,-6.3%
CCCCC(C(=O)NC1CCCC1)N(Cc1ccccc1)C(=O)c1snc(C(N)=O)c1N (centres undefined),-14.3%,i,-60.8*,-4.0%,u
CCOc1cc2[nH]c(=O)n(CCCCC(=O)N3CCCCCC3)c(=O)c2cc1OCC,-19.9%,x,-104.4*,x,11.0%
COCCN1C(=O)CN(S(C)(=O)=O)CC1(C)C(=O)Nc1ccc2c(c1)OCCO2 (centres undefined),-19.9%,-4.5%,1.5,-7.3%,x
O=C(NCc1cccnc1)c1ccc(COc2ccc3c(c2)CCC3)o1,17.8µM*,i,23.8,-25.4%,-19.2%
CC1=Nc2cc(C(=O)O)ccc2Sc2ccc(C)cc21,0.0%,-14.3%,-10.7,-12.0%,-6.7%
CCOC(=O)C1=C(C)N=C2c3ccccc3C(=O)C2C1c1ccc(Cl)cc1 (centres undefined),u,-20.1%,-80.0*,-21.5%,15.8µM*
CSc1nnc(SCC#N)s1,-13.0%,-17.8%,26.9,-5.2%,6.3%
COc1ccc(NS(=O)(=O)c2ccc(-c3cnc(C4CC4)o3)cc2)cc1OC,-20.0%,x,-73.6*,x,u
Cc1cccc(N2CCN(C(=S)c3ccccc3)CC2)c1,-18.3%,-16.4%,-26.9,2.2%,-2.2%
SMILES,FMDV antiviral,VACV mCherry inh,HCMV inh,VACV Venus inh,HCV inh
c1ccc(Cc2nnc(-c3ccccc3)o2)cc1,-15.2%,-6.4%,-96.3*,-18.1%,7.9%
CCCC(=O)N(Cc1cc(=O)[nH]c2ccccc12)c1cccc(C)c1,-18.3%,i,-5.8,-11.4%,7.4%
Cc1nc2ccccn2c1C(=O)N/N=C/c1cc(C)n(-c2ccc(Br)cc2)c1C,u,x,u,x,3.98µM*
COc1ccc(NC(=O)CSc2nc3ccccc3nc2Cc2ccc(C)cc2)cc1Cl,-0.4%,-9.6%,1.3,-18.6%,x
COc1ccc(CCN2C(=O)c3cccc4c(C(=O)N5CCCCC5)ccc(c34)C2=O)cc1OC,14.1µM*,-14.8%,-64.9*,-7.0%,-23.4%
O=C(CCN1C(=O)C2C3C=CC(C4CC34)C2C1=O)Oc1cccc2cccnc12 (centres undefined),-25.9%,i,-95.5*,-12.4%,u
Oc1[nH]c2ccccc2c1C1=NCCCC1,17.4%,x,-20.6,-25.2%,35.5µM*
COC(=O)N/N=C(C)\C=C\c1ccco1,42.6%,x,-0.3,x,-3.6%
CCN1CCN(C(=O)c2ccc3c(c2)N(Cc2ccc(C)cc2)CCS3)CC1,27.4%,x,-84.6*,x,-16.3%
COc1ccc(NC(=O)c2sc3nc4c(cc3c2N)CN(Cc2ccccc2)CC4)c(OC)c1,u,-3.1%,-94.8*,-10.5%,x
S=c1[nH]c2nc(Cl)c(Cl)nc2[nH]1,-0.1%,-10.7%,-17.8,-0.5%,x
O=C(c1cc(C2CC2)nc2ccc(Br)cc12)N1N=C(C(F)F)CC1(O)C(F)F (centres undefined),u,x,-73.2*,x,u
Cc1cc2c(c(=O)n1C1CC1)C(c1cccc(Cl)c1)C(C#N)=C(N)O2 (centres undefined),-1.3%,-21.8%,14.6,-17.8%,-9.6%
Cc1cc(C)n(-c2nc(NC(C)(C)C)nc(NC(C)(C)C)n2)n1,u,x,u,3.6%,u
COc1ccccc1C(=O)Nc1ccc(S(=O)(=O)N2CCCC2)cc1,-20.8%,x,-8.7,x,-3.6%
CCCCNc1cccc2c1S(=O)(=O)N[C@@H](CC(C)C)CO2,x,x,7.9,x,x
COc1ccc(C)cc1NC(=O)NCc1ccc2c(c1)CCN2C(=O)c1ccccc1,u,-9.8%,-91.8*,-24.9%,x
O=C(CCl)N(C/C=C/c1ccccc1)c1ccc2c(c1)OCCO2,25.1µM*,-6.4%,58.1,-25.3%,2.24µM*
CCCCSc1nc2sc3c(c2c(=O)n1-c1ccc(OC)cc1)CCN(C)C3,-8.9%,u,u,-16.1%,-23.5%
O=C(O)C(Cc1ccccc1)N1CCS(=O)(=O)CC1 (centres undefined),-2.9%,-0.2%,u,2.9%,2.3%
Cc1cccc(OCC(=O)N(Cc2ccccc2)c2c(N)n(Cc3ccccc3)c(=O)[nH]c2=O)c1,13.6%,x,-39.3,x,u
